# FBPA Giardia inh: inhibitors of Giardia lamblia fructose-1,6-bisphosphate aldolase; Potency, µM (series often up to 59.6 µM), for inactives: at the top dose activity, negative = inhibition, hits mostly inhibitors; 290,000 compounds, 0.71% hits; A8B2U2; purified Giardia FBPA; AID 2451; note: potency is the fitted concentration of half-maximal effect; nearly all actives have a fitted effect of over 55% in size
# Target sequence (A8B2U2 whole entry, looked up): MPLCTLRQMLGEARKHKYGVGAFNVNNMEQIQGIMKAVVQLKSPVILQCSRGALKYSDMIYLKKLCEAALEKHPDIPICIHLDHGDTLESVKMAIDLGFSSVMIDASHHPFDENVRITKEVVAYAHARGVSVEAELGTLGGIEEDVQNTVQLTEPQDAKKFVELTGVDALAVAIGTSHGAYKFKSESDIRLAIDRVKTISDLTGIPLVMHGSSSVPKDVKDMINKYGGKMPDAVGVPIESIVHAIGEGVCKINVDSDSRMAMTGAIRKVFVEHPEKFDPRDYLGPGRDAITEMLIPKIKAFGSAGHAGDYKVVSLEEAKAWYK
#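 Giardia FBPA (40 nM reagent) was preincubated 10 min at RT with compound (up to 57.5 uM final), then substrate plus GAPDH/TPI/NAD/arsenate coupling system with diaphorase/resazurin was added; resorufin fluorescence (525/598 nm) was read after 20 min.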
# VACV mCherry inh: vaccinia inhibition (mCherry reporter) | 310,000 compounds, 0.63% hits | AID 720579 | Potency, µM (top dose mostly 36.5 µM), for inactives: at the top dose activity change, negative = inhibition, most hits filed as inhibitors | Vaccinia virus mCherry reporter infection, fluorescence; calls by dose curve; tested in A549 cells; note: potency is the fitted concentration of half-maximal effect; nearly all actives have a fitted effect of over 35% in size
# HCMV inh: inhibitors of human cytomegalovirus. HFF cells, HCMV-luciferase reporter, 72 h; active compounds read low. activity change, negative = inhibition, % at 57.5 µM. 410,000 compounds, 4.5% hits; in the data active = activity change below about -60%; inconclusive = no clear call, values can overlap the other calls; inactive = above about -39%
#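 Two-dose cell screen: HFF monolayers treated with compounds and infected with luciferase-expressing HCMV at 1 PFU/cell, 72 h at 37C, then lysed for luciferase measurement.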
# VACV Venus inh: inhibitors of vaccinia virus (Venus reporter); Potency, µM (series often up to 36.5 µM), without a hit: at the top dose activity change, negative = inhibition, hits mostly inhibitors; AID 720580; Vaccinia virus Venus reporter expression, fluorescence; 330,000 compounds, 0.46% hits; calls by dose curve; tested in A549 cells; note: potency is the fitted concentration of half-maximal effect; nearly all actives have a fitted effect of over 30% in size
# FMDV inh: antivirals against foot and mouth disease virus | FMDV antiviral cell-based qHTS | Potency, µM (doses to about 57.9 µM), without a hit: top-dose activity change, negative = inhibition, most hits filed as inhibitors | 410,000 compounds, 1.2% hits; calls by dose curve; tested in HEK293T cells; note: read-out not given here; potency is the fitted concentration of half-maximal effect; nearly all actives have a fitted effect of over 45% in size
# HCV inhibitor: HCV inhibition. 340,000 compounds, 3.4% hits. Huh7.5.1 HCVcc-Cre infection, luciferase reporter, 44 h. Potency, µM (top dose mostly 41.8 µM), for the others: at the top dose activity change, negative = inhibition, actives largely listed as inhibitors; note: potency is the fitted concentration of half-maximal effect
#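 Reporter virus HCVcc-Cre (~0.5 moi) infects cells exposed to compound; seeding density 1,000 cells/well with 4 h settling beforehand. Luminescence, 15 sec read, taken 44 h post-infection following a 15 min RT substrate incubation.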
# Starred values were filed as active, the others as inactive; i = inactive; ? = inconclusive; nt = not tested or not shown; ! = repeats disagree; [ ] = another dose, or the depositor's remark. Only some compounds are listed: those with a hit (about 7.5% of all), similar ones and a draw of the others. Unless noted, calls come from the whole dose curve; as a rule, active = well fitted curve in the direction sought with a large enough effect; inconclusive = small, poorly fitted or top-dose-only effect, or another doubt; inactive = no such curve, though single readings can be large; an effect the other way counts as inactive or inconclusive. % is set by controls: 0 for no effect and ±100 for the full control effect.
SMILES,FBPA Giardia inh,VACV mCherry inh,HCMV inh,VACV Venus inh,FMDV inh,HCV inhibitor
O=C(O)CCSc1nc2ccccc2s1,11%,-15%,-82*,-4%,40µM*,0%
O=C(Nc1ccc(Cl)cn1)c1cccc(F)c1,-2%,?,79,?,14%,?
O=C(COc1ccc(F)cc1)Nc1ccc2nc(SCC(=O)N3CCOCC3)sc2c1,nt,-14%,-15,-18%,?,nt
O=C(NCc1cccnc1)[C@@H]1CC=C[C@@H]2CCN(C3CCCCC3)C(=O)[C@@H]21,nt,-23%,nt,-11%,nt,nt
COc1ccc(-n2c(C)cc(=O)[nH]c2=O)cc1,8%,-20%,37,-4%,-9%,20%
CN(/N=C/c1cc(Br)cc(Br)c1O)c1cccc(C(F)(F)F)n1,26%,?,-65*,?,?,-15%
CS(=O)(=O)c1nc(S(=O)(=O)c2ccc(Cl)cc2)c(N2CCN(CCO)CC2)s1,nt,nt,-63*,nt,-9%,-2%
CCOC(=O)C1(CCOC)CCN(Cc2ccncc2)CC1,-8%,-2%,7,-15%,-12%,17%
Cc1ccc(NC(=O)NCCCl)cc1S(=O)(=O)N1CCOCC1,-5%,-6%[7.34 µM],-40,-6%[7.34 µM],21%,-9%
Cc1cc(/C=C(/C#N)C(=O)Nc2ccccc2)c(C)n1-c1cccnc1,nt,-13%[1.46 µM],10,-21%,-28%,?
COc1ccc(C)cc1-n1c(=O)c2ccccc2c2ccccc2c1=O,-10%,-7%,?,-15%,25µM*,5%
COC(=O)c1ccc(NC(=O)[C@H](C)NC(N)=O)cc1,6%,nt,-6,nt,-15%,1%
CCN(C[C@H]1N[C@@](CC)(C(=O)OC)[C@H]2C(=O)N(C)C(=O)[C@@H]12)S(=O)(=O)c1ccc(OC(F)(F)F)cc1,nt,i,-3,0%,-23%,?
COc1cccc(/C=C/c2ccc3cccc(O)c3n2)c1,-8%,?,-95*,-11%,-24%,?
O=C(N/C(=C\c1cccc([N+](=O)[O-])c1)C(=O)N1CCOCC1)c1ccco1,10%,-2%,-22,-17%,9%,1%
CCCC(C)NC(=O)CN(c1ccc2c(c1)OCCO2)S(=O)(=O)c1ccccc1 (stereo not given),11%,nt,-5,nt,-4%,-4%
O=C(NCCc1ccc(F)cc1)c1ccc(NS(=O)(=O)c2ccc3[nH]c(=O)[nH]c3c2)cc1,nt,i,-6,-1%,3%,-5%
COc1cc2c(C(F)(F)F)c(-c3ccsc3)oc(=O)c2cc1OC,nt,i,-9,-12%,0%,5%
O=C(Nc1ccccn1)C1CCCN(c2ncnc3c2nc2n3CCCCC2)C1 (stereo not given),5%,-7%,?,-13%,-19%,-9%
CC(C)CCNC(=O)C1CCN(C(=O)N2CCOc3ccc(Cl)cc32)CC1,nt,-15%,-11,-10%,-13%,nt
O=C(Nc1cccc(F)c1)C1CCN(c2nnnn2-c2ccccc2)CC1,2%,nt,-11,nt,18µM*,-20%
O=C(c1ccc(CSc2nc3ccncc3[nH]2)cc1)N1CCN(c2cccc(Cl)c2)CC1,3%,?,-90*,?,?,7.9µM*
COc1ccc(/C=C/C(=O)Nc2ccc3nc(N4CCC(C)CC4)cc(C)c3c2)cc1OC,nt,-22%[7.34 µM],-88*,-14%[7.34 µM],-13%,nt
COc1ccccc1N1CSC2=C(C#N)C(c3ccc(SC)cc3)CC(=O)N2C1 (stereo not given),5.6µM*,15%,43,-5%,-6%,6%
CCc1ccc(CCC(=O)Nc2ncc(Cc3ccccc3Cl)s2)o1,5%,-18%,-61*,?,-21%,?
O=C(CCNC(=O)c1ccc(Cl)cc1)Nc1c(F)c(F)cc(F)c1F,7%,-9%,-14,-12%,-5%,11%
CC/C(C)=N\Nc1nc(-c2cc3cc(OC)ccc3oc2=O)cs1,-18%,?,30,?,-9%,8.9µM*
NC(=O)C1CCN(c2nc(-c3ccccc3)nc3ccccc23)CC1,-6%,nt,-15,nt,-27%,?
CC(C)c1ccc(NC2CCCN(C(=O)c3ccc(N4CCOCC4)cc3)C2)cc1 (stereo not given),nt,-28%,-31,-18%,28µM*,?
CCOc1cc(C(=S)N2CCOCC2)ccc1OC(=O)c1cccc(C)c1,-1%,nt,58,nt,?,11µM*
